Consider 14 compounds from PubChem BioAssay.

Assay [1] in a line: inhibitors of TNFa-induced NFkB p65 translocation, primary screen, imaging, HUVEC, MLSMR starter and 10KST1 sets (AID 438;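 active means inhibition above 20% together with a positive visual image hit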;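 further: compound added about 3h40 before a 20 min TNFalpha stimulation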;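 on inhibition: signal is the nuclear over cytoplasmic p65 intensity ratio per well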). The note with it: HUVEC TNFa-induced p65 nuclear translocation; cell count: measured here: nuclei count (cytotoxicity indicator), at 2.08 µM; inhibition: at 2 µM, stronger effect = higher value, 0% TNFa-plus-vehicle, 100% no-TNFa wells.
Assay [2] is described as follows: inhibitors of mutant huntingtin aggregation, primary screen, imaging, exon1htt(103Q)mCFP cells, high-content imaging (AID 483;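 active means visual image review flags a hit and inhibition of aggregation exceeds 20%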;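 further: compound exposure lasted 3 days before fixation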;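 on nuclei count: percent of the per-plate median nuclei count of sample wells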). Particulars: exon1htt(103Q)mCFP cell line, aggregate imaging, at 2 µM; inhibition of aggregation: stronger effect = higher value; nuclei count: measured here: cell count, toxicity.
Assay [3] in a line: inhibitors of E-selectin induction by TNFa, primary screen, imaging, HUVEC, immunofluorescence, MLSMR starter and 10KST1 sets (AID 487;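 active means visually confirmed hit in the image check and inhibition above 20%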;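 on inhibition: signal is fraction of cell area covered by stained E-selectin grains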;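 on nuclei count: 100% = median nuclei count of all wells on the same plate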). Particulars: HUVEC TNFalpha-induced E-selectin immunofluorescence imaging, at 2 µM; inhibition: stronger effect = higher value; nuclei count: measured here: cell number, toxicity.
For assay [4], the target named is Voltage-gated potassium channel subunit beta-2 (Rattus norvegicus) (UniProt P62483). The assay can be described thus: KvBeta enzyme negative modulators, primary screen, biochemical, NADPH fluorescence (AID 622).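 Further: slope of raw intensity against log time taken from 70 to 1610 s.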 The note with it: recombinant KvBeta, 4-cyanobenzaldehyde reduction, at 10 µM, stronger effect = higher value.
Assay [5] shares this target. The assay can be described thus: KvBeta positive modulators, primary screen, biochemical, NADPH fluorescence (AID 623;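 active means NADPH fluorescence slope more negative than the mean of all samples by about 3 SD, 99.7% confidence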;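 further: fluorescence intensity change per second fitted from 20 to 320 s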). The note with it: Recombinant KvBeta, NADPH fluorescence decrease slope, 10 min; at 10 µM; stronger effect = lower value.
For assay [6], the target named is Alpha-2C adrenergic receptor (Homo sapiens) (UniProt P18825). The assay can be described thus: modulators of alpha2C/GIRK thallium flux, primary screen, cell-based, HEK293 alpha2C/GIRK1/2 (AID 624;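 active means fluorescence slope after compound addition differing from the mean of all screened samples at 99.7% confidence, in either direction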;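 further: slope of fluorescence ratio to pre-addition baseline per second over 15 to 24 s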). Particulars: thallium flux BTC fluorescence, at 10 µM, actives lie on both sides.
The nature of assay [7]: inhibitors of Sendai virus-induced IRF3 signaling, primary screen, TLR/RLR signaling modifier project, cell-based, Sendai virus stimulus, luciferase, 10K MLSCN set (AID 602276;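 active means inhibition at or above 50% at 10 µM; inactive means inhibition below 50%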;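 further: firefly luciferase from ISG56 promoter only with Renilla not read in this screen; 0% = Sendai virus plus DMSO and 100% = medium plus DMSO without virus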). The note with it: HEK293 RL24 IRF3 luciferase reporter, at 10 µM, stronger effect = higher value.
Assay [8] can be described thus: inhibitors of poly I:C-induced TLR3 signaling, primary screen, cell-based, poly I:C stimulus, luciferase, 10K MLSCN set (AID 602277;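 active means inhibition of the reporter signal at or above 50%; inactive means inhibition below 50%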). The note with it: HEK293-TLR3 RL24 IRF3 luciferase reporter, at 10 µM, stronger effect = higher value.

Active and inactive are the calls of the source.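 How the source made its calls, unless noted: active means fluorescence slope higher than the sample average by over 3 SD (cut at about -0.22 in these data, passing the limit was not always enough); inactive means the rest.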

Sequence of Alpha-2C adrenergic receptor (Homo sapiens) (P18825 whole entry, looked up): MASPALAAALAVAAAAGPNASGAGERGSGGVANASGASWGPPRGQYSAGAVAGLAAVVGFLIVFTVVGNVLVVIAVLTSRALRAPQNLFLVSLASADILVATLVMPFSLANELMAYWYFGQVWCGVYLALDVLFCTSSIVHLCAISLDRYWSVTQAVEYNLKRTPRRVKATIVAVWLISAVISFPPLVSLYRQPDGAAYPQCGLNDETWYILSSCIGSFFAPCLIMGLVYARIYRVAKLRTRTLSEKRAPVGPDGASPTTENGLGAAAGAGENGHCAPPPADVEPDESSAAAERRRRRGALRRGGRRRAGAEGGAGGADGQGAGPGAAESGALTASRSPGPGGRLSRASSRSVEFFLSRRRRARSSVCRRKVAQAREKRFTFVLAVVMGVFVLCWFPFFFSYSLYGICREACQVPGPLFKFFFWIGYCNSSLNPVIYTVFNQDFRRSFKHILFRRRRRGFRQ
Sequence of Voltage-gated potassium channel subunit beta-2 (Rattus norvegicus) (P62483 whole entry, looked up): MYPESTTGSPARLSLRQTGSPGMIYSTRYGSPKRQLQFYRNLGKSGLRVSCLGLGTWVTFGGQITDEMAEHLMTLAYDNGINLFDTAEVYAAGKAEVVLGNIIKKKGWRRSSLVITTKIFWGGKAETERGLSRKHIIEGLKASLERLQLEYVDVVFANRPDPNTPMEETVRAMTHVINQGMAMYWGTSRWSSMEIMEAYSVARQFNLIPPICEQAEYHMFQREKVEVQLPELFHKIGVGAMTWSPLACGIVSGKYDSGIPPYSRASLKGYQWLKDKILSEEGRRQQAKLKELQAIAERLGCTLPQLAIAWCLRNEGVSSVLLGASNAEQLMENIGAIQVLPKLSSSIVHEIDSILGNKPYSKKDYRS

On to `CC(=O)NC(CCS(C)(=O)=O)C(=O)Nc1cccc(C)c1C` (centres undefined), for which, in assay [1], the cell count was found to be 576. The inhibition in assay [1] was 4.3% (inactive); in assay [3], -6.3% (inactive); in assay [7] it was 17.7% (inactive); in assay [8] it was 38.7% (inactive). Besides, the inhibition of aggregation in assay [2] was 0.4% (inactive). Also, the figures for the nuclei count in assay [2] and in assay [3] were 110% and 117%, respectively. In addition, in assay [4], the fluorescence slope was -0.542 (inactive). Also, the NADPH fluorescence slope in assay [5] was -7e-05 (inactive). Moreover, the slope in assay [6] is 0.00627 (inactive).

Take `O=C(OCC(=O)c1ccccc1Br)c1ccccn1`: the cell count in assay [1] was 308. The inhibition was 2.7% (inactive) in assay [1], -10.2% (inactive) in assay [3], 3.27% (inactive) in assay [7] and 26.5% (inactive) in assay [8]. The inhibition of aggregation in assay [2] was -3.7% (inactive). Besides, the nuclei count in assay [2] amounted to 98.4%; in assay [3] it was 95.3%. The fluorescence slope in assay [4] is -0.536 (inactive). The NADPH fluorescence slope in assay [5] is -4.2e-05 (inactive). Moreover, the slope in assay [6] was 0.00716 (inactive).

Turning to `CN1CCN(C(=O)C2CCN(S(=O)(=O)c3ccc4c(c3)oc(=O)n4C)CC2)CC1`, the cell count in assay [1] came to 554. Moreover, the inhibition in assay [1] was -4.7% (inactive); in assay [3], -22% (inactive); in assay [7], 8.49% (inactive); in assay [8], 23.9% (inactive). The inhibition of aggregation in assay [2] was 8.3% (inactive). Further, the nuclei count in assay [2] stood at 100%; in assay [3], 116%. Also, the fluorescence slope in assay [4] is -0.59 (inactive). For the same compound, the NADPH fluorescence slope in assay [5] is -2.4e-05 (inactive). Besides, in assay [6], the slope is 0.00694 (inactive).

On to `CS(=O)(=O)NCCSCc1c(F)cccc1Cl`, for which the cell count in assay [1] stood at 270. The inhibition in assay [1] was 5.5% (inactive); in assay [3], -41.6% (inactive); in assay [7], 2.63% (inactive); in assay [8], 0.999% (inactive). In addition, the inhibition of aggregation in assay [2] is 0% (inactive). In addition, the nuclei count in assay [2] is 106%; in assay [3] it was 96.6%. Besides, the fluorescence slope in assay [4] was -0.527 (inactive). Moreover, the NADPH fluorescence slope in assay [5] was -2.1e-05 (inactive). In assay [6], the slope was 0.00448 (inactive).

Consider `COC(=O)c1c(C#N)c(N)nc2c1CCC2`, for which, in assay [1], the cell count amounted to 474. Besides, the inhibition in assay [1] was -0.6% (inactive); in assay [3] it was 33.1% (inactive); in assay [7], 9.2% (inactive); in assay [8] it was 8.56% (inactive). Besides, in assay [2], the inhibition of aggregation was 18.2% (inactive). For the same compound, the values for the nuclei count in assay [2] and in assay [3] were 80.9% and 92.6%, respectively. Also, in assay [4], the fluorescence slope was -0.00808 (active). Moreover, the NADPH fluorescence slope in assay [5] was -2e-06 (inactive). Moreover, in assay [6], the slope is 0.00834 (inactive).

Consider `COc1ccc2[nH]c(=O)c(CN(Cc3cccs3)S(=O)(=O)c3cccc4nsnc34)cc2c1`, for which the cell count in assay [1] turned out to be 510. The inhibition in assay [1] was -4.2% (inactive); in assay [3] it was -68.8% (inactive); in assay [7], 8.33% (inactive); in assay [8] it was 71.5% (active). The inhibition of aggregation in assay [2] was -15.3% (inactive). Further, the nuclei count in assay [2] and in assay [3] was 110% each time. Moreover, the fluorescence slope in assay [4] is -0.523 (inactive). For the same compound, the NADPH fluorescence slope in assay [5] was -0.000153 (inactive). Moreover, in assay [6], the slope is 0.00524 (inactive).

`CC(=O)Oc1ccc(-c2ccc(C(=O)O)cc2)cc1`: the cell count in assay [1] worked out at 385. Further, the inhibition in assay [1] is -6.5% (inactive); in assay [3], 35.1% (inactive); in assay [7], 4.99% (inactive); in assay [8] it was 14.8% (inactive). In addition, the inhibition of aggregation in assay [2] is 17.9% (inactive). For the same compound, the values for the nuclei count in assay [2] and in assay [3] were 99.6% and 102%, respectively. For the same compound, the fluorescence slope in assay [4] was -0.315 (inactive). Moreover, in assay [5], the NADPH fluorescence slope was -7.2e-06 (inactive). Besides, the slope in assay [6] was 0.00672 (inactive).

Regarding `CCOC(=O)c1[nH]c(C)c(C(=O)Nc2ccc(Cl)cc2)c1C`, the cell count in assay [1] came out at 709. Moreover, the inhibition is -1.6% (inactive) in assay [1], -32% (inactive) in assay [3], 6.23% (inactive) in assay [7] and -11% (inactive) in assay [8]. In assay [2], the inhibition of aggregation was -32.6% (inactive). Further, the nuclei count in assay [2] worked out at 89.1%; in assay [3], 114%. Besides, the fluorescence slope in assay [4] was -0.591 (inactive). In addition, the NADPH fluorescence slope in assay [5] was 2.4e-05 (inactive). In addition, the slope in assay [6] was 0.00669 (inactive).

As to `CCC(CO)Nc1ncnc2c1cnn2-c1ccc(Cl)cc1` (centres undefined), the cell count in assay [1] was found to be 550. For the same compound, the inhibition is 10% (inactive) in assay [1], 10.3% (inactive) in assay [3], 38.4% (inactive) in assay [7] and -14% (inactive) in assay [8]. For the same compound, the inhibition of aggregation in assay [2] is 7.5% (inactive). Further, the nuclei count in assay [2] was found to be 101%; in assay [3], 111%. Further, in assay [4], the fluorescence slope was -0.54 (inactive). Besides, in assay [5], the NADPH fluorescence slope is -1.3e-05 (inactive). Further, in assay [6], the slope was 0.00667 (inactive).

On to `CCCCOc1ccc(S(=O)(=O)n2c(C)nc3ccccc32)cc1`, for which, in assay [1], the cell count worked out at 445. Besides, the inhibition was -1.5% (inactive) in assay [1], -286% (inactive) in assay [3], 9.07% (inactive) in assay [7] and 16.6% (inactive) in assay [8]. Further, the inhibition of aggregation in assay [2] is -1.2% (inactive). For the same compound, the nuclei count in assay [2] is 102%; in assay [3] it was 113%. Also, the fluorescence slope in assay [4] was -0.387 (inactive). The NADPH fluorescence slope in assay [5] was 1.3e-05 (inactive). Moreover, the slope in assay [6] is 0.00302 (inactive).

For `CN(CCNS(=O)(=O)c1ccc2c(c1)oc(=O)n2C)Cc1ccccc1`, the cell count in assay [1] was 739. Further, the inhibition in assay [1] is -6.7% (inactive); in assay [3], -65.3% (inactive); in assay [7], 9.41% (inactive); in assay [8] it was 39.8% (inactive). Besides, the inhibition of aggregation in assay [2] is -7.2% (inactive). Besides, the nuclei count in assay [2] came to 95.2%; in assay [3], 119%. Besides, the fluorescence slope in assay [4] was -0.604 (inactive). Further, the NADPH fluorescence slope in assay [5] was -4.2e-05 (inactive). The slope in assay [6] is 0.0075 (inactive).

With `CC(C)c1nnc(NC(=O)CCC(=O)NCc2ccc3c(c2)OCO3)s1`, the cell count in assay [1] is 571. The inhibition in assay [1] is 11.2% (inactive); in assay [3] it was 21.4% (inactive); in assay [7] it was 14.1% (inactive); in assay [8] it was 13.8% (inactive). For the same compound, the inhibition of aggregation in assay [2] was -5.1% (inactive). The nuclei count is 95.8% in assay [2] and 97.3% in assay [3]. For the same compound, in assay [4], the fluorescence slope is -0.404 (inactive). In assay [5], the NADPH fluorescence slope is -4.6e-05 (inactive). The slope in assay [6] is 0.00581 (inactive).

For `COc1ccc(C2c3sc(=O)[nH]c3SC3C4CCC(C4)C23)cc1` (centres undefined), the cell count in assay [1] is 573. The inhibition is -7.6% (inactive) in assay [1], -69.5% (inactive) in assay [3], -5.3% (inactive) in assay [7] and 9.16% (inactive) in assay [8]. In addition, in assay [2], the inhibition of aggregation is -14% (inactive). For the same compound, the nuclei count in assay [2] amounted to 93.8%; in assay [3] it was 106%. Moreover, the fluorescence slope in assay [4] was -0.53 (inactive). Also, the NADPH fluorescence slope in assay [5] is 3.9e-05 (inactive). In addition, the slope in assay [6] is 0.00413 (inactive).

As for `O=C(NC1=NCCS1)NC12CC3CC(CC(C3)C1)C2`, the cell count in assay [1] was 357. In addition, the inhibition in assay [1] was -3.3% (inactive); in assay [3], -52.9% (inactive); in assay [7], -1.24% (inactive); in assay [8], 12.2% (inactive). Moreover, the inhibition of aggregation in assay [2] is 6.6% (inactive). Also, the nuclei count amounted to 96.6% in assay [2] and 101% in assay [3]. The fluorescence slope in assay [4] was -0.598 (inactive). The NADPH fluorescence slope in assay [5] is -3.4e-05 (inactive). Also, the slope in assay [6] was 0.00362 (inactive).
